This is a sample that favours compounds with a hit; in the whole collection about 2.3% have one here.
SENP8 block-1: SENP8 protease inhibitors, primary screen, biochemical, luminescence | Sentrin-specific protease 8 (Homo sapiens), Q96LD8 | purified SENP8, Z-RLRGG-aminoluciferin cleavage | inhibition, % at 10 µM | actives 1.2% (n = 330,000) | AID 2540, 2010; in the data active = inhibition above about 50%
Target sequence (Q96LD8 whole entry, looked up): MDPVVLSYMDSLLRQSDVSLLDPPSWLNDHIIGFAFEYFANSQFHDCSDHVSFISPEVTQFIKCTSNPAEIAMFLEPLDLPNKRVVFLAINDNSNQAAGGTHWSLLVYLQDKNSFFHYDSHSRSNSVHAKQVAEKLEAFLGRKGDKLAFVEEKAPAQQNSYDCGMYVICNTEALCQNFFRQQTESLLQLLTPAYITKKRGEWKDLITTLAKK
LGR2 antag: inhibitors of bursicon-induced LGR2 CRE-luciferase signal, primary screen, cell-based, HEK293, CRE-luciferase reporter, bursicon stimulation | actives 0.35% (n = 380,000) | Drosophila bursicon receptor LGR2 (rickets) | inhibition, % at 9.99 µM | bursicon-stimulated, 4 h | AID 720647, 2013;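 active = drop in luminescence signal, shown as inhibition above about 50% in the replicate tests, limit read from the data, passing the limit was not always enough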;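 also: agonist challenge used bursicon conditioned medium at about half maximal strength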
SENP6 block: SENP6 protease inhibitors, primary screen, biochemical, luminescence, uHTS; Sentrin-specific protease 6 (Homo sapiens), Q9GZR1; Recombinant SENP6 catalytic domain, aminoluciferin luminescence; inhibition, % at 10 µM; actives 1.8% (n = 330,000);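 active = inhibition above about 50% at the single tested dose, limit read from the data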;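 also: plate controls were DMSO wells with enzyme for no effect and DMSO wells lacking enzyme for full effect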
SENP7 inh: SENP7 protease inhibitors, primary screen, biochemical, luminescence, uHTS | Sentrin-specific protease 7 (Homo sapiens), Q9BQF6 | inhibition, % at 5 µM | recombinant SENP7, Z-RLRGG-aminoluciferin luminescence, 40 min | actives 1.5% (n = 330,000);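 active = inhibition above about 50% at the single test dose, limit read from the data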;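 also: plate controls were DMSO with enzyme for no effect and no enzyme buffer wells for full effect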
Target sequence (Q9BQF6 706-1050 limits assumed): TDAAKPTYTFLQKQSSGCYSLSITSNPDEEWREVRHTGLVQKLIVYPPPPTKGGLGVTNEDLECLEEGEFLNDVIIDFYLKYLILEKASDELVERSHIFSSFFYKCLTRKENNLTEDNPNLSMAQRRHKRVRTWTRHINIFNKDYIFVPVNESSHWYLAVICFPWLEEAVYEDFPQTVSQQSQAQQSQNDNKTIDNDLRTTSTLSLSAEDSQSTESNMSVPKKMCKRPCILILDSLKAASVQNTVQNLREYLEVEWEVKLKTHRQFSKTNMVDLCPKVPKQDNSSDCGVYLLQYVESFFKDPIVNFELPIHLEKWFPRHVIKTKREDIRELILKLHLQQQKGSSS
HSP90 refold inh: HSP90 inhibitors, primary screen, cell lysate, luminescence; Heat shock protein HSP 90 (rabbit reticulocyte lysate; luciferase refolding); Rabbit reticulocyte lysate, luciferase refolding luminescence, 3 h; inhibition, % at 5.6 µM; actives 0.91% (n = 290,000); AID 1789, 2009;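 active = inhibition above the screen-wide mean plus 3 SD, computed separately per campaign, cut at about 16% in these data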;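 also: 0% = DMSO wells and 100% = 60 µM geldanamycin wells; inhibitors lower the luminescence because luciferase stays unfolded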
SENP8 block-2: human SENP8 protease inhibitors, primary screen, biochemical, fluorescence, Nedd8 protein substrate, uHTS; inhibition, % at 20 µM; recombinant SENP8; actives 0.64% (n = 360,000); AID 602440, 2012; Sentrin-specific protease 8 (Homo sapiens), Q96LD8; in the data active = inhibition mostly above about 40%, no sharp cut-off; inactive = mostly below about 27%
* = called active by the depositor; i = inactive; / = no result shown.

SMILES | SENP8 block-1 | LGR2 antag | SENP6 block | SENP7 inh | HSP90 refold inh | SENP8 block-2
COc1ccc(NC(=S)NC(NC(=O)CCl)C(Cl)(Cl)Cl)c([N+](=O)[O-])c1 (stereo not drawn) | -7 | / | -15 | 9 | -1 | 52*
Cc1cccc(-c2nnc(-c3ccc4ccccc4c3)o2)c1 | / | 52* | / | / | / | -302
O=C1/C(=C/N(C(=O)c2ccco2)c2ccc(Cl)cc2)Sc2ccccc21 | / | / | / | / | 16* | -152
COc1ccccc1C(C[N+](=O)[O-])c1c(N)n(C)c(=O)n(C)c1=O (stereo not drawn) | 2 | 69* | 7 | 0 | -3 | 17
CCOc1cc(N2CCOCC2)c(OCC)cc1NC(=O)CSc1ncccn1 | 0 | 10 | 8 | 3 | 1 | 7
CCN(CC)CCCNc1ccc(-c2nnc(-c3ccc(OCC(C)C)cc3)o2)cn1 | -1 | 11 | 31 | 0 | 0 | -313
CC1(C)CNC(=O)c2sc(NC(=O)c3ccccc3)nc2C1 | -6 | -32 | 4 | -6 | 4 | 6
CCn1nc(C(=O)OCC(=O)c2cc(C)n(Cc3cccs3)c2C)c2ccccc2c1=O | -7 | / | -10 | -5 | 33* | 24
O=[N+]([O-])c1ccc(O)c(/C=N/NC2=NS(=O)(=O)c3ccccc32)c1 | 82* | 20 | 86* | 95* | 3 | -103
Cc1cc(C2=NNC(=NC3CC3)SC2)c(C)n1-c1c(C)n(C)n(-c2ccccc2)c1=O | -9 | 20 | 0 | -8 | 1 | 6
CCC(=O)N1C[C@H](O)COC[C@H]2O[C@@H](CC(=O)NCc3cc(F)cc(F)c3)CC[C@@H]21 | / | 23 | / | / | / | /
O=C(Nc1ccccc1)Nc1cccc(Cl)c1Cl | 30 | -49 | 74* | 55* | 1 | 17
O=c1ccc(N=Nc2ccccc2)ccc1O | / | -17 | / | / | 3 | 43*
Cn1c2ccccc2c(=O)c2c(=O)n(-c3ccc(F)cc3)c(-c3cccs3)nc21 | 2 | -4 | -10 | 20 | -1 | -124
O=[N+]([O-])c1ccc2nc(-c3ccc(OC(F)F)cc3)cn2c1 | 2 | -20 | 3 | 33 | 17* | -8
CO[C@@H]1CN(C)C(=O)c2cc(NC(=O)C3CCCCC3)ccc2OC[C@H](C)N(Cc2cccnc2)C[C@@H]1C | / | -4 | / | / | / | /
CCC(=O)N(C)C[C@@H]1Oc2cc(-c3ccccc3F)ccc2S(=O)(=O)N([C@@H](C)CO)C[C@H]1C | / | 0 | / | / | / | /
COc1ccccc1-c1ccccc1[C@H]1[C@@H](CO)N(C(=O)C2CC2)[C@H]1C#N | / | -16 | / | / | / | /
COC(=O)c1cc(=O)nc(NN=Cc2ccccc2O)s1 | / | -34 | / | / | / | /
CC1=NN(c2ccc([N+](=O)[O-])cc2)C(=O)C1 | / | 10 | / | / | / | 71*
O=C(COc1ccccc1[N+](=O)[O-])Nc1ccc(N2CCN(C(=O)c3cccs3)CC2)cc1 | 0 | 75* | 2 | -4 | -3 | 14
C[C@H]1CCCCO[C@H](CN(C)S(C)(=O)=O)[C@@H](C)CN([C@@H](C)CO)C(=O)c2cc(NS(C)(=O)=O)ccc2O1 | / | 27 | / | / | / | /
CCN(CC)CCOc1c(Br)ccc2c1sc1nc3n(c(=O)c12)CCC3 | 6 | / | -14 | -3 | -1 | -5
CCC(=O)NC(c1cccs1)c1cc([N+](=O)[O-])c2cccnc2c1O (stereo not drawn) | 7 | 24 | 3 | 10 | 4 | 66*
CC(C)NC(=O)Nc1ccc2c(c1)C(=O)N([C@@H](C)CO)C[C@@H](C)[C@@H](CN(C)C(=O)Cc1ccccc1)OCCCC[C@@H](C)O2 | / | -3 | / | / | / | /
SMILES | SENP8 block-1 | LGR2 antag | SENP6 block | SENP7 inh | HSP90 refold inh | SENP8 block-2
COC(=O)c1cccc(NC(=O)c2cnoc2C)c1 | 6 | / | 4 | 2 | 5 | 12
O=[N+]([O-])c1ccc(Sc2nc3ccccc3o2)c([N+](=O)[O-])c1 | 1 | 97* | 24 | -6 | 2 | 12
C[C@H](NC(=O)C[C@H]1C[C@H]2c3cc(NC(=O)NC4CCCCC4)ccc3O[C@H]2[C@H](CO)O1)c1ccccc1 | / | 4 | / | / | / | /
COc1ccc(N=Nc2cnc(C)nc2-c2ccccc2)cc1 | -5 | / | -4 | 0 | 0 | 45*
C[C@@H]1CN([C@H](C)CO)C(=O)c2cc(C#Cc3ccccc3)cnc2O[C@H]1CN(C)C(=O)CN(C)C | / | -13 | / | / | / | /
O=C(/C=C/c1ccccc1)NCCOc1ccccc1 | -3 | -46 | -5 | -3 | -2 | 27
O=C(C[C@H]1C[C@H]2c3cc(NC(=O)C4CCOCC4)ccc3O[C@H]2[C@H](CO)O1)NCc1ccccn1 | / | 19 | / | / | / | /
C#CCN1C(=O)S/C(=C/C=C/c2ccc(N(C)C)cc2)C1=O | / | -69 | / | / | 21* | 32
O=C1c2cccc(NCCCNCCO)c2C(=O)c2cccc(NCCCNCCO)c21 | / | 12* | / | / | / | 57*
COc1ccc([N+](=O)[O-])cc1C(=O)C(=O)c1ccccc1 | -12 | 7 | -11 | -15 | 0 | 44*
CC(=O)Nc1cccc(C(=O)Nc2ccccc2C(=O)O)c1 | -12 | / | -11 | 5 | 1 | 17
COc1ccc(CNC(=O)[C@H](Cc2ccccc2)NC(=O)C2CCNCC2)cc1 | 3 | -10 | -5 | -8 | 0 | 7
CNc1ccccc1 | 9 | 4 | -4 | 4 | / | 13
O=C(/C=C/Nc1ccc(F)c(F)c1)c1ccc(Br)cc1 | 37 | -119 | 48 | 67* | 5 | -157
COc1ccc2c3c(n(C)c2c1)[C@@H](CO)N(C(=O)C1CCOCC1)CC31CCN(Cc2cccc(F)c2)CC1 | / | -7 | / | / | / | /
COC(=O)C1=C(C)N(Cc2cccc(C(F)(F)F)c2)C(=NCc2ccc(OC)cc2)NC1c1cccc(Cl)c1 (stereo not drawn) | / | 59* | / | / | / | /
COc1cccc2c1C(=O)c1c(O)c3c(c(O)c1C2=O)C[C@@](O)(C(=O)CO)C[C@@H]3OC1CC(N)C(O)C(C)O1 (stereo partly drawn) | / | / | / | / | / | 94*
O=C(N[C@@H]1CC[C@H](CCNS(=O)(=O)c2ccc(F)cc2)O[C@H]1CO)C1CC1 | / | -7 | / | / | / | /
Nc1ccc(OCc2ccco2)cc1 | 2 | 3 | 2 | 54* | 0 | 19
O=C(Nc1ccccc1)Nc1cccc(C(F)(F)F)c1 | -9 | -50 | 5 | 9 | 1 | 1
CC(C)C#Cc1cnc2c(c1)C(=O)N([C@H](C)CO)C[C@@H](C)[C@@H](CN(C)C(=O)Nc1ccccc1)O2 | / | 6 | / | / | / | /
CC(C(=O)Nc1ccc(O)cc1C(=O)O)N1C(=O)/C(=C\c2cccs2)SC1=S (stereo not drawn) | 18 | 2 | 34 | 1 | 1 | 62*
O=C1C(Cl)=C(NCCN2CCOCC2)C(=O)c2ccccc21 | 11 | 0 | 27 | 12 | 7 | 59*
CC(=O)NN1C(=O)/C(=C/c2ccc(Br)o2)SC1=S | -6 | -9 | -1 | -6 | -1 | 44*
COCC(=O)N1[C@H](CO)[C@H](c2ccc(-c3cccc(F)c3)cc2)C12CN(C(=O)C1CC1)C2 | / | 12 | / | / | / | /
